Screening data from PubChem BioAssay.
A selection: hits, their analogues and other compounds. The true share with any hit is near 2.9%.
PLC-beta3 inh: inhibitors of human phospholipase C beta3 | inhibition, % at 12.2 µM | Purified PLC-beta3, fluorogenic substrate, fluorescence | Q01970 | AID 720704 | 370,000 tested, 0.18% active; in the data active = inhibition above about 11%;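 also: 0% = median of compound wells on plate and 100% = full blocker control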
proKLK7 act: proKLK7 (human) activation, primary screen. P49862. purified proKLK7, EDANS-DABCYL substrate fluorescence; 100% is mature enzyme control, 0% vehicle. AID 652039. 370,000 tested, 0.9% active. activation, % at 7 µM;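 active = activation above the mean of all tested compounds plus 3 SD, computed per campaign excluding outliers beyond control limits, cut at about 13% in these data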
ADAM10 inh: inhibitors of human ADAM10. recombinant ADAM10, EDANS/DABCYL FRET peptide cleavage, 3 h. inhibition, % at 7 µM. 370,000 tested, 0.62% active. AID 720582;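 active = inhibition above a per-campaign cutoff equal to the mean of compounds falling between control-based bounds plus 3 SD, cut at about 20% in these data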;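 also: 0% = DMSO wells while the 100% control is not disclosed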
ADAM17 inh: inhibitors of human ADAM17. P78536. recombinant ADAM17, EDANS/DABCYL FRET peptide cleavage. inhibition, % at 6.95 µM. 370,000 tested, 0.83% active. AID 720648;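 active = inhibition above the mean of compounds lying between control limits plus 3 SD, set per campaign, cut at about 8.5% in these data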;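 also: 0% = DMSO-only wells as the low control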
PLCg1 inh: PLC-gamma1 (human) inhibition, primary screen; inhibition, % at 12.2 µM; P19174; purified PLC-gamma1, fluorogenic substrate, fluorescence; 370,000 tested, 0.84% active; in the data active = inhibition above about 9.5%
proKLK7 act conf: confirmation of human kallikrein-7 zymogen activators. shares compounds with proKLK7 act. purified proKLK7, EDANS-DABCYL substrate fluorescence; scaled: vehicle 0, mature enzyme 100. activation, % at 7 µM. 3,200 tested, 68% active. AID 686949;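 active = activation, as change over the incubation, above the mean of all tested compounds plus 3 SD, cut at about 13% in these data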
EDANS interfere: optically interferes with EDANS-DABCYL signal, flagging KLK7 hits. shares compounds with proKLK7 act. EDANS-DABCYL substrate fluorescence interference, no enzyme, 4 h; solvent 0%, active enzyme control 100%. activation, % at 7 µM. 3,200 tested, 80% active;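 active = activation above the all-compound mean plus 3 SD, ignoring values outside control-based bounds, cut at about 4.8% in these data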;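 also: value is the 4 h activation minus the activation read at time zero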
K7 EDANS ctr: EDANS fluorescence interference in dose response, no enzyme; AID 720493; 250 tested, 20% active; EDANS-DABCYL peptide fluorescence interference; EC50, µM; shares compounds with proKLK7 act;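 active = compounds that raise the fluorescence signal in this interference counterscreen, with EC50 at or below 10 µM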;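 also: intact quenched peptide substrate alone read at 355 nm excitation and 520 nm emission; signal is fluorescence gain from T0 to T4 after four hours at room temperature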
Active calls of the source: *; i = inactive; nt = not tested or not shown; ! = a repeat was not active.

SMILES	PLC-beta3 inh	proKLK7 act	ADAM10 inh	ADAM17 inh	PLCg1 inh	proKLK7 act conf	EDANS interfere	others
CN1CCCC(CC2Oc3ccccc3Sc3ccccc32)C1 (stereo not given)	3	0	-5	1	-1	nt	nt
O=C(COC(=O)C1CCN(C(=O)Nc2ccccc2)CC1)NCC(F)(F)F	1	0	1	-2	0	nt	nt
COc1ccc(NS(=O)(=O)c2ccc(Cl)c(NC(=O)c3cccnc3Cl)c2)cc1	-5	0	-3	-7	6	nt	nt
COc1ccc(C(=O)C(=O)N2CCC(Cc3ccccc3)CC2)cc1OC	-3	0	-13	-2	1	nt	nt
Cc1cc(C)c2c(N)c3cccc(C)c3nc2n1	i	15*	i	-264	-367	46*	42*
COCCN(CCOC)Cc1c(O)ccc2c3c(c(=O)oc12)CCC3	i	61*	i	i	i	70*	74*
CCOC(=O)N1CCN(S(=O)(=O)c2ccc(C(=O)Nc3sc4c(c3C#N)CC(C)(C)NC4(C)C)cc2)CC1	-13	109*	-5	1	-4	53*	51*
COc1ccc(C2Nc3ccccc3C(=O)N2Cc2ccco2)cc1CN1C(=O)c2ccccc2C1=O (stereo not given)	-18	30*!	-106	-32	-13	11	5.8*
CCN(CC)C(=O)[C@H]1C[C@H](CC(=O)NCc2ccco2)C(=O)N2CCc3c([nH]c4cc(-c5ccco5)ccc34)[C@]12C	i	112*	i	-147	i	44*	51*
COC(=O)C1=CNC=C(C(=O)OC)C1c1ccc(C(=O)OC)cc1	i	13*	i	-432	-452	19*	14*	K7 EDANS ctr=>70
CN(C)CCNC(=O)c1ccc2c(c1)N(Cc1ccc(F)cc1)CCS2	i	62*	i	-412	i	-25	-22
COc1ccccc1-c1coc2cc(O)cc(O)c2c1=O	0	0	-8	-3	-2	nt	nt
Cc1ccc(/C=C2/SC(=S)N(CCCC(=O)Nc3ccc(O)cc3)C2=O)cc1	-1	0	4	4	1	nt	nt
N#Cc1cc2ccc(N3CCOCC3)cc2cc1C#N	i	34*	-320	-111	i	-88	-48
O=C(CNC(=O)N1CC(=O)Nc2ccccc21)Nc1ccc(F)c(Cl)c1	-2	0	-1	-3	2	nt	nt
Cc1n[nH]c(=S)n1/N=C/c1ccccc1OCc1ccc(Cl)cc1	0	0	6	-1	4	nt	nt
O=C(O)CNS(=O)(=O)c1ccc2c3c(cccc13)C(=O)N2	i	60*	i	-214	i	73*	73*
O=C(O)c1ccccc1-c1nc2ccccc2[nH]1	-5	0	-6	-2	-6	nt	nt
Nc1cccc2c1C(=O)N(C(=O)c1ccco1)C2=O	-413	32*	-102	-22	-299	154*	178*
O=C1CCCC2=C1C(c1ccncc1)n1c(nc3ccccc31)N2 (stereo not given)	i	47*	i	i	i	63*	75*
O=C1Nc2ccc(S(=O)(=O)N(CCO)CCO)c3cccc1c23	i	45*	i	-219	i	42*	50*
O=C(COC(=O)Cc1c(F)cccc1Cl)NC1CCS(=O)(=O)C1 (stereo not given)	-5	1	9	1	4	nt	nt
OC(c1ccc(F)c(F)c1)c1nc(-c2csc3ccccc23)cs1 (stereo not given)	2	0	10	6	-1	nt	nt
O=C(Nc1ccc(-c2nc3ccccc3[nH]2)cc1)c1cccc(N2C(=O)CCC2=O)c1	-159	127*	i	-203	-92	167*	171*
O=C(NCCCN1CCOCC1)c1cc2nc(-c3ccco3)cc(C(F)(F)F)n2n1	i	15*	-380	-136	i	14*	11*	K7 EDANS ctr=>70
SMILES	PLC-beta3 inh	proKLK7 act	ADAM10 inh	ADAM17 inh	PLCg1 inh	proKLK7 act conf	EDANS interfere	others
CSc1ncccc1C(=O)OCC(=O)N1CC2(C)CC1CC(C)(C)C2 (stereo not given)	2	1	-2	-1	-1	nt	nt
Cc1ccc(N(C(=O)c2snc(C(N)=O)c2N)C(C(=O)NCC2CCCO2)c2ccc3ncccc3c2)cc1 (stereo not given)	-191	0	-159	-62	-127	nt	nt
CN1CCN(Cc2c(O)c(Cl)cc3c(-c4ccccc4)cc(=O)oc23)CC1	i	17*	-106	-35	i	14*	11*
CCc1c(C)c2cc(Cl)c(O)c(CN3CCCC3)c2oc1=O	i	37*	i	i	i	68*	69*
O=C(COC(=O)c1ccccc1NCCO)NNC(=O)c1cccs1	i	38*	i	-479	i	35*	37*
CNc1cncc(-c2ccc(F)cc2F)n1	i	14*	i	i	-457	20*	50*
COc1ccc(C2CC(c3cccs3)=Nc3ccccc3S2)cc1 (stereo not given)	-94	40*	-201	-66	-90	5	3
COC(=O)C1=CN(C)C=C(C(=O)OC)C1c1ccccc1Cl	i	24*	i	-415	-471	76*	77*
CCn1nc2cc(C(=O)NCCc3cccs3)ccc2c1OC	-368	18*	i	-196	-295	8	3
C[C@@H](c1ccccc1)N1C[C@H](COCc2ccccc2)Oc2cc(N3CCC[C@H]3C(N)=O)ccc2S1(=O)=O	2	0	-6	-2	-3	nt	nt
CCCCC1(C)NC(=O)c2c(C)sc(C(=O)OCC)c2N1 (stereo not given)	i	5	i	-170	-397	nt	nt
O=C(CN1C(=O)NC2(CCCC2)C1=O)Nc1nc(-c2ccc(F)c(F)c2)cs1	-7	0	1	-2	-8	nt	nt
CCc1cc(=O)oc2cc(OC(C)=O)cc(OC(C)=O)c12	i	79*	i	i	i	486*	534*
Cc1cc(C)c2oc(=O)cc(CN3CCCCC3)c2c1	-12	0	-2	-3	-7	nt	nt
Cc1cc(C)n(-c2ccc(N3CCOCC3)nn2)n1	-2	0	-1	0	-1	nt	nt
Cc1[nH]c2ccccc2c1/C=N/Nc1nc(Nc2ccc(F)cc2)nc(N2CCOCC2)n1	4	1	15	-1	-1	nt	nt
Cc1ccc(C(=O)COC(=O)CSc2cccc3cccnc23)c(C)c1	-56	15*	-107	-39	-47	12	12*
C=CCN(C(=O)CN1CCOCC1)c1nc(C)c(-c2ccccc2)s1	-1	0	-5	-3	0	nt	nt
